Source: PubChem BioAssay

Assay: calcein-AM signal in unstimulated myeloma cells – cell-based, calcein-AM fluorescence, 48 h, PK04 Diversity Set, profiling panel (AID 1166);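 note: cells grown under basal conditions without added stimulus; test concentration not given here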
Conditions: RPMI8226 myeloma viability, higher = more signal
For `O=C1c2ccccc2[C@](Cc2ccccc2I)(C(=O)NCCN2CCOCC2)[C@H](c2ccc(CO)cc2)N1Cc1ccccc1`, the z-score was -0.347. In the case of `CN(C)CCCCNC(=O)[C@H]1C[C@H]2C(=O)N3CCC[C@H]3C(=O)N2[C@H]1c1ccc(O)cc1`, the z-score is reported as 0.293. `C=C(CCCC)C(=O)CC[C@@H](OC(=O)c1ccccc1-c1ccccc1C(=O)O)c1cccc(OCCO)c1` gave a z-score of -3.91. For `C=C(C(=O)CC[C@H](OC(=O)c1cccnc1)c1ccc(CO)o1)C(C)C`, the z-score was 0.202. For `COc1ccc(C#Cc2ccc3c(c2)[C@]2(C(=O)N3)[C@H](C(=O)N3CCc4cc(OC)c(OC)cc4C3)[C@H]3C(=O)O[C@H](c4ccccc4)[C@H](c4ccccc4)N3[C@@H]2c2ccc(O)cc2)cc1`, the z-score was -0.293. Compound `[N-]=[N+]=NCc1ccccc1C[C@@]1(C(=O)N2CCCCC2)N=C(c2ccc(OCCCO)cc2)O[C@@H]1c1ccccc1N=[N+]=[N-]` has a z-score of -3.21. In the case of `C=C[C@@H](COC(C)=O)NS(=O)(=O)c1ccc(Br)cc1`, the z-score is reported as -1.74. For `CCOC(=O)C[C@H]1[C@H](OC(=O)c2ccc(-c3ccccc3)cc2)[C@@H](NC(=O)c2ccc3ccccc3c2)c2cc(OCCCO)ccc2N1C(=O)c1ccc2ccccc2n1`, the z-score was -1.06. With `CC(C)(C)OC(=O)CC[C@]1(C(=O)NCCN2CCOCC2)N=C(c2ccc(OCCCO)cc2)O[C@H]1c1ccccc1` the z-score was -0.51. `C=CCOC(=O)[C@@H]1[C@H]2C(=O)O[C@H](c3ccccc3)[C@H](c3ccccc3)N2[C@H](c2ccc(OCCOC(=O)[C@H]3C[C@H]4C(=O)N[C@@H](CC(C)C)C(=O)N4[C@H]3c3ccc(O)cc3)cc2)[C@@]12C(=O)Nc1ccc(I)cc12` showed a z-score of 1.08. In the case of `O=C(CS)NCCCCCCNC(=O)[C@@H]1C[C@@H]2C(=O)N3CCC[C@H]3C(=O)N2[C@@H]1c1cccc(OCCO)c1`, the z-score is reported as 0.449. `COc1ccccc1CN1C(=O)c2ccccc2[C@@H](C(=O)NC(C)C)[C@@H]1c1ccc(CO)cc1` showed a z-score of 0.717. Work on `C=CCOC(=O)[C@@H]1[C@H]2C(=O)O[C@H](c3ccccc3)[C@H](c3ccccc3)N2[C@H](c2ccc(OCCOC(=O)[C@H]3C[C@H]4C(=O)N[C@@H](CCCCNC(C)=O)C(=O)N4[C@H]3c3cccc(OCCO)c3)cc2)[C@@]12C(=O)Nc1ccc(I)cc12` yielded a z-score of -0.0069. Work on `O=C1OCC=C[C@H]2OC34C=CCN(Cn5nnc6ccccc65)C(=O)[C@H]3N(CCCCCCO)C(=O)[C@@H]4[C@@H]12` (some centres not stated) yielded a z-score of 0.447. `COC(=O)Cn1c(C(=O)N2CCCC2)cc2c1C[C@H]1CN(C(=O)c3ccccc3)[C@@](Cc3ccc(F)cc3)(C(=O)OC)[C@@H]21` gave a z-score of 0.63. For `COc1cc(OC)c(C(O)C2C=CC3C(=O)N(c4ccccc4)C(=O)C3N2Nc2ccc(C#N)cc2)cc1Br` (configuration not stated), the z-score was -0.241. Compound `COc1ccc([Si](C)(C)[C@@H]2[C@@H](CC(=O)N3CCC[C@H]3CO)O[C@]3(C(=O)N(Cc4ccc(N5C(=O)c6cccc7cccc5c67)cc4)c4ccccc43)[C@H]2C)cc1` has a z-score of -4.35. Work on `CC=CC(O)C1C=CC2C(=O)N(c3ccccc3)C(=O)C2N1Nc1ccccc1` (configuration not stated) yielded a z-score of -0.279. `CC(C)C(=C=CC[C@@H](O)c1ccccc1OCCO)C[C@@H](O)COCc1ccccc1` gave a z-score of -0.399. `CC(C)(C)N1CC=CC23O[C@@H]4C=CCOC(=O)[C@@H]4[C@H]2C(=O)N(CCCO)[C@@H]3C1=O` (some centres not stated) showed a z-score of -0.664. Work on `COc1c(C)cc(-c2cc3c(c(-c4ccccc4)n2)[Si](C(C)C)(C(C)C)OC3)cc1C` yielded a z-score of -0.515. For `Cc1ccc(S[C@]2(C(=O)NCC(C)C)CC(=O)N(Cc3ccccc3Cl)[C@@H]2c2ccc(CO)cc2I)cc1`, the z-score was -1.67. For `O=C1O[C@@H](c2ccccc2)[C@@H](c2ccccc2)N2[C@@H](c3ccccc3OCCO)[C@]3(C(=O)Nc4ccc(C#CC5=CCCCC5)cc43)[C@@H](C(=O)NC[C@H](O)c3ccccc3)[C@H]12`, the z-score was -4.07. Work on `O=C(O)[C@H](Cc1ccccc1)n1cc(-c2ccccn2)nn1` yielded a z-score of -0.608. `CC1CC/C=C\[C@H]2OC34C=CCN(CCN5CCOCC5)C(=O)[C@H]3N(CCO)C(=O)[C@@H]4C2C(=O)O1` (some centres not stated) gave a z-score of 0.143. With `CCOC(=O)C[C@H]1[C@H](OC(=O)c2ccc(-c3ccccc3)cc2)[C@@H](NC(=O)C2CCCCC2)c2cc(OCCCO)ccc2N1C(=O)c1ccccc1` the z-score was -0.203. For `COCCCNC(=O)[C@@]1(Sc2ccc(C)cc2)CC(=O)N(Cc2cc(C(F)(F)F)cc(C(F)(F)F)c2)[C@@H]1c1ccc(CO)cc1`, the z-score was 1.42.
